Assay results: PubChem BioAssay (NCI)
The panel holds about 83,000 compounds, 20% with a hit somewhere; the sample as a whole holds those more often.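 Growth was measured after 48 h exposure to one concentration of compound in 96-well plates. Values under 10 count as active.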 The source made the active and inactive calls.

Assays:
Experiment in all cases: NCI-60 one-dose screen, 48 h (100 = growth as untreated, 0 = no growth, -100 = all killed)
Conditions in all cases: 10 µM
[1] = tested on: MALME-3M melanoma
[2] = tested on: MDA-MB-231 breast
[3] = tested on: M14 melanoma
[4] = tested on: SK-MEL-5 melanoma
[5] = tested on: LOX IMVI melanoma
[6] = tested on: SK-MEL-28 melanoma
[7] = tested on: SN12C renal
[8] = tested on: MOLT-4 leukemia
[9] = tested on: OVCAR-5 ovarian
[10] = tested on: OVCAR-4 ovarian
[11] = tested on: SK-OV-3 ovarian
[12] = tested on: IGROV1 ovarian
[13] = tested on: HS 578T breast
[14] = tested on: NCI/ADR-RES ovarian
[15] = tested on: T-47D breast
[16] = tested on: SW-620 colon
[17] = tested on: MCF7 breast
[18] = tested on: HCT-116 colon
[19] = tested on: KM12 colon
[20] = tested on: RXF 393 renal

Measured: growth

CC1=C2C(=C[C@@](C)(COC(=O)c3ccc(S(=O)(=O)F)cc3)[C@@H]2OC(=O)c2ccc(S(=O)(=O)F)cc2)C(=O)[C@](C)(O)C12CC2
inactive: [7] 21% | [8] 23.4% | [13] 33.4% | [19] 28.2%
active: [1] -57.3% | [2] 1.44% | [3] -46.3% | [4] -96.9% | [5] 6.84% | [6] 7.54% | [9] 4.81% | [10] -9.11% | [11] -9.96% | [12] 0.149% | [14] 9.12% | [15] -20% | [16] -3.99% | [17] 6.34% | [18] 0.583%

COC(=O)[C@H]1[C@@H](O)[C@@]2(O)c3c(OC)cc(OC)cc3O[C@@]2(c2ccc(OC)cc2)[C@@H]1c1ccccc1
active: [1] -21.8% | [2] -5.45% | [20] -20.3% | [3] -1.79% | [4] -55.8% | [5] -38.6% | [6] -19.2% | [7] -11.5% | [8] 2.37% | [9] -6.47% | [10] 2.23% | [11] -12.2% | [12] -17.3% | [13] -5.48% | [14] 0.819% | [15] -11.7% | [16] 3.66% | [17] -0.926% | [18] -6.31% | [19] 3.23%

CN(CCF)/N=N/c1nc[nH]c1C(N)=O
inactive: [1] 37.5% | [2] 39.5% | [20] 76.6% | [3] 23.3% | [4] 74.6% | [5] 17.5% | [6] 49.3% | [7] 48.4% | [8] 18.7% | [9] 62.8% | [10] 44.2% | [12] 44% | [13] 93.1% | [14] 32.5% | [15] 57.3% | [16] 25.9% | [17] 36.2% | [18] 24% | [19] 58.9%
active: [11] -4.12%
